Screens as filed in PubChem BioAssay.
This is a sample that favours compounds with a hit; in the whole collection about 1.7% have one here.
IkB signaling – IkB Signaling. AID 445, 2006. Potency, µM (series often up to 57.1 µM). 0.04% of 110,000 active. ABC-DLBCL IkBa-CBG/CBR dual luciferase ratio, 4 h; response scale: scaled: untreated 0%, proteasome inhibitor 100%; active = well fitted curve in the direction sought with a large enough effect in the signal ratio, not every such curve was filed as active; inconclusive = small, poorly fitted or top-dose-only effect, or a change in a side signal; the % refers to the signal ratio;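 note: the direction sought is a rising ratio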
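Luminescence ratio of IκBα-fused green versus native red beetle luciferase in OCI-Ly3 cells, 4 h post-doxycycline with compound; red signal alone, scaled from basal (0%) to zero light (-100%), flagged nonspecific or cytotoxic effects.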
p53ts 39C kill – qHTS Screen for Compounds that Selectively Target Cancer Cells with p53 Mutations: Cytotoxicity of p53ts Cells at the Nonpermissive Temperature; H1299-p53A138V viability at 39C, ATP luminescence, 24 h; Potency, µM (highest dose often 46.1 µM), actives largely listed as cytotoxic; 1.5% of 130,000 active; note: nearly all actives have a fitted effect of over 55% in size
p53ts 32C tox – qHTS Screen for Compounds that Selectively Target Cancer Cells with p53 Mutations: Cytotoxicity of p53ts Cells at the Permissive Temperature; H1299-p53A138V at 32C, ATP luminescence viability, 24 h; Potency, µM (top dose mostly 46.1 µM), most hits filed as cytotoxic; AID 924, 2007; 0.93% of 130,000 active; note: nearly all actives have a fitted effect of over 55% in size
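H1299-p53 A138V cells (temperature-sensitive p53) exposed 24 h to up to 46 uM compound at 32C, where p53 is wild-type in conformation. Viability read as ATP luminescence and normalised to DMSO and 100 uM tamoxifen. AC50 fitted with the Hill equation.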
Imprint erasure – qHTS Assay for Compounds that Induce Erasure of Genomic Imprints | mouse ES Peg3-LacZ reporter, beta-gal luminescence, 40 h | Potency, µM (highest dose often 60.7 µM), most hits filed as activators | 0.02% of 110,000 active | AID 1948, 2009
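Each well holds 300 Peg3LacZ-Neo (maternal) female ES cells incubated 40 h at 37C, 5% CO2. LacZ is measured by BetaGlo luminescence, with AC50 and maximum efficacy derived from dose-response curves.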
Hits are given with their value; [ ] = dose if it differs, or a comment. Unless noted, calls come from the whole dose curve; as a rule, active = well fitted curve in the direction sought with a large enough effect; inconclusive = small, poorly fitted or top-dose-only effect, or another doubt; inactive = no such curve, though single readings can be large; an effect the other way counts as inactive or inconclusive.

Screening Cc1ccc(-c2cn3ccc(C)cc3n2)cc1 returned IkB signaling inconclusive, p53ts 39C kill 0.63µM, p53ts 32C tox 0.5µM and Imprint erasure inactive[10.9 µM].
`COc1ccc(S(=O)(=O)N2CCN(c3ccccc3F)CC2)cc1-c1noc(C)n1` gave IkB signaling inactive, p53ts 39C kill 12.6µM, p53ts 32C tox inconclusive and Imprint erasure inactive[10.9 µM].
`CCC(C)NC(=O)CSc1nc2n[nH]c(C)c2c(=N)n1-c1cc(Cl)ccc1C` (centres undefined) gave IkB signaling inconclusive, p53ts 39C kill 13µM, p53ts 32C tox inconclusive and Imprint erasure inactive[10.9 µM].
O=c1[nH]n(-c2cccc3cccnc23)c(=O)c2ccccc12 was read as IkB signaling inactive, p53ts 39C kill inactive, p53ts 32C tox inactive and Imprint erasure inactive.
`Cc1ccc2oc(C(=O)Nc3ccc(S(=O)(=O)N4CCCCC4C)cc3)cc(=O)c2c1` (centres undefined) gave IkB signaling inactive, p53ts 39C kill inactive, p53ts 32C tox inactive and Imprint erasure inactive[10.9 µM].
For COc1ccc(C2CC(c3cccs3)=Nc3ccccc3S2)cc1 (centres undefined) the results were p53ts 39C kill inactive and p53ts 32C tox 25µM.
O=C(Nc1ccc2c(c1)OCO2)c1cccc(F)c1 was read as IkB signaling inactive, p53ts 39C kill inactive, p53ts 32C tox inconclusive and Imprint erasure inactive.
For CSc1n[nH]c(NCc2ccc(C)cc2)n1 the results were p53ts 39C kill 14µM and p53ts 32C tox 11µM.
For CN(C)c1ccc(/C=c2\sc3n(c2=O)CCCN=3)cc1 the results were IkB signaling inconclusive, p53ts 39C kill 13µM, p53ts 32C tox 13µM and Imprint erasure inactive.
O=C(c1ccncc1)N1CCC[C@@]2(CCN(c3ccncc3)C2)C1 was read as IkB signaling inactive[11.4 µM], p53ts 39C kill inactive and p53ts 32C tox inactive.
Screening CCN(CCNC(=O)C1CCN(Cc2nc(-c3ccc(Cl)cc3)oc2C)CC1)c1ccccc1 returned IkB signaling inconclusive, p53ts 39C kill inconclusive, p53ts 32C tox 25µM and Imprint erasure inactive.
`CCCCCCn1c(CN2CCN(CCO)CC2)nc2c1c(=O)n(C)c(=O)n2C` gave IkB signaling inactive, p53ts 39C kill 3.2µM, p53ts 32C tox 2.5µM and Imprint erasure inactive.
`COc1ccc(C(=O)Oc2c(CN3CCOCC3)cc(Cl)c3cccnc23)cc1` gave IkB signaling inactive, p53ts 39C kill inconclusive, p53ts 32C tox inactive and Imprint erasure inactive.
OC1c2ccccc2-c2nc3ccccc3cc21 (centres undefined) was read as p53ts 39C kill 10µM, p53ts 32C tox inconclusive and Imprint erasure inactive.
`Cn1c(=O)cc(OCC(=O)NCc2ccc(F)cc2Cl)c2ccccc21` gave IkB signaling inactive, p53ts 39C kill inactive, p53ts 32C tox inactive and Imprint erasure inactive[10.9 µM].
Screening Cc1ccc(S(=O)(=O)C(CNC(=O)C(=O)NCc2ccc(Cl)cc2)c2cccs2)cc1 (centres undefined) returned IkB signaling inconclusive, p53ts 39C kill inactive, p53ts 32C tox inactive and Imprint erasure inactive[10.9 µM].
COc1ccccc1NC(=O)Nc1ccc2c(c1)OCCO2 was read as IkB signaling inconclusive, p53ts 39C kill 13µM, p53ts 32C tox 10µM and Imprint erasure inactive.
COc1ccccc1Nc1nn2c(=O)c3ccc(C(=O)NCc4ccc(F)cc4)cc3nc2s1 was read as IkB signaling inactive, p53ts 39C kill 3.2µM, p53ts 32C tox 3.2µM and Imprint erasure inactive[10.9 µM].
Screening CC(C)(C)OC(=O)[C@H]([C@@H]1N[C@@H](C(=O)O)C(C)(C)S1)N1C(=O)c2ccccc2C1=O returned IkB signaling inactive[11.4 µM], p53ts 39C kill inactive[9.22 µM] and p53ts 32C tox inactive[9.22 µM].
Cc1ccc(C2c3c(-c4ccccc4O)n[nH]c3C(=O)N2CCc2ccccc2)cc1 (centres undefined) was read as IkB signaling inconclusive, p53ts 39C kill 31.6µM, p53ts 32C tox 12.6µM and Imprint erasure inactive[10.9 µM].
For CC[C@]1(O)C[C@H]2CN(CCc3c([nH]c4ccccc34)[C@](C(=O)OC)(c3cc4c(cc3OC)N(C=O)[C@H]3[C@@](O)(C(=O)OC)[C@H](OC(C)=O)[C@@]5(CC)C=CCN6CC[C@]43[C@H]65)C2)C1 the results were IkB signaling inconclusive, p53ts 39C kill 31.6µM and p53ts 32C tox inconclusive.
For c1c2c(cc3sc(N4CCOCC4)nc13)OCO2 the results were IkB signaling inactive, p53ts 39C kill inconclusive, p53ts 32C tox 10µM and Imprint erasure inactive.
`Cc1nc2ccccc2n1CCc1nc2c3ccccc3nc(SCC(=O)Nc3ccc(C(C)C)cc3)n2n1` gave IkB signaling inactive, p53ts 39C kill 10µM, p53ts 32C tox inconclusive and Imprint erasure inactive[10.9 µM].
